# The list is not random: actives were taken first. Their share in the collection is about 2%.
# Yeast superoxide = caloric restriction mimetics inhibiting age-related superoxide in yeast; S. cerevisiae aged cells, superoxide DHE fluorescence; hits give low values; superoxide response (% of plate mean), % at 10 µM; actives 0.18% (n = 330,000);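 active means superoxide response under a set limit, about three screen SD below normal, cut at about 65% in these data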;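 further: yeast aged for seven days with compound at 30 °C before DHE staining; 100% = average MFI of all compound-treated wells on the plate with controls excluded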
# Calb FLC = affects C. albicans growth with fluconazole; actives 0.57% (n = 300,000); C. albicans CaCi-2 (fluconazole-resistant clinical isolate) + fluconazole, Alamar Blue growth, 48 h; growth inhibition, % (no concentration beside the values);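 active means growth inhibition above about 58% in most replicates, limit read from the data, passing the limit was not always enough; inconclusive means exactly half the replicates above a set limit; inactive means most replicates below a set limit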;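 further: all wells also contain fluconazole at 8 µg/ml as a sub-toxic cotreatment; 0% = median of DMSO wells and 100% = median of geldanamycin control wells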
# PolyA inhibitor = inhibitors of polyadenylation in S. cerevisiae. S. cerevisiae SKY197-pL101 polyadenylation reporter, beta-gal luminescence; efflux-impaired pdr1/pdr3 knockout yeast; score 100 = 6 SD above DMSO. activity score, % at 12 µM. actives 0.02% (n = 300,000). AID 1875;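 active means lowest replicate activity score at least 50, where 100 means six control SD above control mean; inconclusive means lowest score under 50 but half or more replicates reach 50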;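 further: yeast exposed to compound for 9 h at 30 °C; higher score means more reporter readthrough which indicates perturbed polyadenylation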
# Platelet DG rel = modulates dense granule release in human platelets; human platelet-rich plasma, SFLLRN dense granule ATP release, luminescence; inhibition, %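 (compounds screened at 7.5 µM in platelet-rich plasma)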; actives 0.22% (n = 300,000);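 active means mean replicate score, as percent of positive control, at or above 50; inconclusive means mean below 50 but at least one replicate at or above 50; inactive means mean and every replicate below 50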
# SKKanGAS inh = inhibitors of SKKanGAS S. pyogenes growth in kanamycin (SK-promoter or general growth effect); BacTiter-Glo, 6 h; actives 1.3% (n = 300,000); inhibition, % at 7.5 µM;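 active means mean replicate score, as percent of positive control median, at least 50; inconclusive means mean below 50 but one replicate at or above 50; inactive means mean and every replicate below 50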;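 further: strain carries kanamycin resistance gene driven by streptokinase promoter and grows in 40 µg/ml kanamycin; loss of luminescence reflects streptokinase promoter inhibition or plain growth inhibition; 0% = median of DMSO wells and 100% = positive control at its reference dose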
# The depositor's hits bear a star; ? = inconclusive; . = no result shown.
SMILES,Yeast superoxide,Calb FLC,PolyA inhibitor,Platelet DG rel,SKKanGAS inh
COc1ccc(S(=O)(=O)NCC(c2cccnc2)N2CCN(C)CC2)cc1OC (stereo unspecified),84,-1,28,-5,0
O=C(NC(=S)NNC(=O)c1ccccc1O)c1ccc(F)cc1,78,3,7,1,81*
CCCC(=O)NC(c1ccccc1)c1ccc2cccnc2c1O (stereo unspecified),105,86*,1,-2,22
CN(CCO)c1cc(Sc2nc3ccccc3s2)c2nonc2c1[N+](=O)[O-],129,?,-9,-4,67*
c1ccc(-c2ccc(C3=Nn4c(nnc4-c4cccs4)SC3)cc2)cc1,94,14,-1,-2,51*
Oc1c(N=NC(=S)Nc2ccccc2F)c2ccccc2n1Cc1ccccc1F,102,10,-4,-7,79*
COc1ccccc1N1CCN(c2ccc3ccccc3n2)CC1,94,-1,32,18,-1
O=C(/C=C/c1ccoc1)c1ccccc1O,101,2,0,0,-6
NCCCn1c(C(=O)c2cc(Cl)c(N)c(Cl)c2)c2ccc([N+](=O)[O-])cc2[n+]1[O-],98,61,31,-3,63*
Oc1cccc(/C=N/Nc2nn3cnnc3c3ccccc23)c1,108,-6,-11,57*,-10
COc1cc(C(=O)NCC(=O)OCC(=O)Nc2nnc(-c3ccccc3)o2)cc(OC)c1OC,92,-5,-7,-2,0
C=CCn1c(O)c(N=NC(=S)Nc2cccc(OC)c2)c2ccccc21,90,45,-43,0,87*
O=C(O)c1ccccc1-c1ccccc1C(=O)Nc1cccc(-c2nc3ccccc3o2)c1,98,89*,-13,-2,-10
Cc1cc2oc(=O)cc(CNc3ccccc3F)c2cc1O,100,0,1,6,51*
Cn1cccc1-c1cc(C(=O)N/N=C/c2cc(Br)ccc2O)[nH]n1,104,33,1,8,90*
COC(=O)c1ccc(-n2nnnc2SCC(=O)Nc2ccccc2F)cc1,94,1,-18,-3,-4
CC1=C(/C=C/C(C)=N\NC(=O)c2ccncc2)C(C)(C)CCC1,98,2,8,-2,57*
NC(=O)N1CCC2(CC1)NC(=O)N(c1ccccc1)N2,98,109*,-30,11,7
COc1ccc(S(=O)(=O)NCC(c2cccnc2)N2CCN(C)CC2)cc1C (stereo unspecified),83,0,-12,74*,-3
COc1ccc(C(=O)N/N=C/c2cc(Br)ccc2O)cc1OC,98,2,-10,-1,86*
CCC(C)[C@H](NC(=O)N1CCn2c1nc1ccccc12)C(=O)NCc1ccccc1 (stereo partly specified),80,1,14,-1,1
CCN(CC(=O)Nc1ccccc1C(F)(F)F)C(=O)c1cc(-c2ccccc2)nn1-c1ccccc1,109,3,-4,5,51*
N#C/C(=N\Nc1ccc(S(=O)(=O)N2CCCCCC2)cc1)C(N)=S,103,-1,17,-1,114*
O=C(Cn1cnc2ccccc2c1=O)NCCC(=O)Nc1ccc2c(c1)OCO2,103,-10,-5,5,2
COc1cc(C(=O)NC(C)c2cc(C)ccc2C)ccc1OCC(=O)N1CCOCC1 (stereo unspecified),90,.,.,.,.
SMILES,Yeast superoxide,Calb FLC,PolyA inhibitor,Platelet DG rel,SKKanGAS inh
c1ccc(-c2cn(-c3ccccc3)c3ncnc(N4CCCCC4)c23)cc1,94,-6,-1,-1,67*
O=C(COc1ccc(-c2ccccc2)cc1)N/N=C/c1ccccc1Br,108,-7,5,6,19
C=CCn1c(-c2cnn(-c3ccccc3)c2N)n[nH]c1=S,114,-4,7,13,-3
O=C(COc1ccc(Cl)cc1Cl)N1CCCN(C(=O)COc2ccc(Cl)cc2Cl)CC1,110,93*,-13,4,30
COc1cccc(/C=N/Nc2ncccc2[N+](=O)[O-])c1OC,107,11,-4,82*,17
O=C1OC(/C=C/c2ccc(Cl)cc2)=NC/1=C/c1ccco1,97,-3,0,3,1
CCCCC(=O)NC(c1ccc(C(C)C)cc1)c1ccc2cccnc2c1O (stereo unspecified),110,-2,-14,3,88*
COc1ccc(NC(=O)CCCn2cnc3ccccc3c2=O)c(OC)c1,98,0,-11,-3,-5
COC(=O)[C@@H]1CCCN1Cc1nc(Cc2ccccc2F)no1,102,92*,-11,16,-3
CCCCOc1ccccc1C(=O)NNC(=S)NC(=O)c1ccccc1[N+](=O)[O-],89,103*,12,-2,77*
O=C(c1ccc(-n2cccn2)cc1)N1CCc2c([nH]c3ccccc23)C1c1ccccn1 (stereo unspecified),97,-2,-16,17,10
CCOC(=O)c1sc(NC(=O)c2cccs2)cc1C,104,-12,-6,33,1
O=C(Nc1ccc(F)cc1)c1ccccc1,96,-2,-16,3,-5
CCN(CC(=O)Nc1ccc(NC(C)=O)cc1)C(=O)C1(c2ccccc2)CC1,120,.,.,.,.
Cc1ccnc(N2C(=O)c3ccccc3C2Nc2cccc(C)c2C)c1 (stereo unspecified),84,14,-5,-41,1
CN(C)c1ccc(CNc2ncnc3sccc23)cc1,98,85*,-9,-13,5
CC(=O)N(Cc1ccc(F)cc1)C1=C(NCc2ccccc2)C(=O)c2ccccc2C1=O,.,89*,-21,2,26
CCCCNc1c(-c2ccc(OC)c(SC3CCCCC3)c2)nc2ccc(Cl)cn12,76,.,.,.,.
C/C=C/c1ccc(OCC(=O)OCc2csc(CC(=O)Nc3ccccc3C)n2)c(OC)c1,87,12,5,11,1
Cc1cccc(-n2c(C)cc(/C=C3\C(=N)N4N=C(CC(C)C)SC4=NC3=O)c2C)c1,105,-7,-3,-1,25
N#Cc1ccsc1NC(=O)C1=COCCO1,80,.,.,.,.
O=C(N/N=C/c1ccc(O)cc1)c1[nH]c2ccc(Br)cc2c1-c1ccccc1,100,14,2,11,?
Cc1ccc(F)cc1CNC(=O)C1CCC(=O)N(CC2CCCCC2)C1 (stereo unspecified),97,12,-2,-1,-1
Cc1cc(C)nc(Nc2nc3ccccc3[nH]2)n1,93,8,18,-6,0
